The source of these data is PubChem BioAssay (NCATS).

Results filed as inconclusive are left out. Entries that show only a call come without a potency. Active and inactive are the calls of the source. Calls follow the shape of the dose curve; as a rule, active = well fitted curve in the direction sought with a large enough effect; inconclusive = small, poorly fitted or top-dose-only effect, or another doubt; inactive = no such curve, though single readings can be large; an effect the other way counts as inactive or inconclusive.

Cytochrome P450 3A4 (Homo sapiens), sequence (P08684 whole entry, looked up): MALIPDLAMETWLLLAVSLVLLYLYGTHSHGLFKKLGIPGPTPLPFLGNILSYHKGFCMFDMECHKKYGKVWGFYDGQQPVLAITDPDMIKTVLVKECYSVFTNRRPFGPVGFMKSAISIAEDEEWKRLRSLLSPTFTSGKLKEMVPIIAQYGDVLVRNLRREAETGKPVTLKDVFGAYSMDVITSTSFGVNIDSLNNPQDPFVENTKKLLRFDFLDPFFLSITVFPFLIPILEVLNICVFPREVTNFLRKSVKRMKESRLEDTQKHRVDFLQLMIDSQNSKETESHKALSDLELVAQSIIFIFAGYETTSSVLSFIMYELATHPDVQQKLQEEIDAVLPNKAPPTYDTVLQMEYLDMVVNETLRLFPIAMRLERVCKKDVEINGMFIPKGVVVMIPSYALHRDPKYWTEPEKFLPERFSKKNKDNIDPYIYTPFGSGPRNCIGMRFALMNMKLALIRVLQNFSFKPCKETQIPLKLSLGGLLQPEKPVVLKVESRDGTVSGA
Cytochrome P450 2C9 (Homo sapiens), sequence (P11712 whole entry, looked up): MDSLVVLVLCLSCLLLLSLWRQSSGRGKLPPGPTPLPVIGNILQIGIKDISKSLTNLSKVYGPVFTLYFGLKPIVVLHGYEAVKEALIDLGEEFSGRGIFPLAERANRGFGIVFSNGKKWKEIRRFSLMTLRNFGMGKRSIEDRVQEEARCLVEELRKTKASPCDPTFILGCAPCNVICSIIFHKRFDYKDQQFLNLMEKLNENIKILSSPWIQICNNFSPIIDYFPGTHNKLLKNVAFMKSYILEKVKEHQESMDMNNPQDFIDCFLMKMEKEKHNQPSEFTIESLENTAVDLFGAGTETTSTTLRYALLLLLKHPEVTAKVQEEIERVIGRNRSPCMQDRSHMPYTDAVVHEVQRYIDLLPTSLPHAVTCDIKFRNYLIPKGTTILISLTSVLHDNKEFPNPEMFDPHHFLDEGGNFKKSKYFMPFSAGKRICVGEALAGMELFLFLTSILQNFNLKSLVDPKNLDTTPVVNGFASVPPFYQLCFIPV
Cytochrome P450 2C19 (Homo sapiens), sequence (P33261 whole entry, looked up): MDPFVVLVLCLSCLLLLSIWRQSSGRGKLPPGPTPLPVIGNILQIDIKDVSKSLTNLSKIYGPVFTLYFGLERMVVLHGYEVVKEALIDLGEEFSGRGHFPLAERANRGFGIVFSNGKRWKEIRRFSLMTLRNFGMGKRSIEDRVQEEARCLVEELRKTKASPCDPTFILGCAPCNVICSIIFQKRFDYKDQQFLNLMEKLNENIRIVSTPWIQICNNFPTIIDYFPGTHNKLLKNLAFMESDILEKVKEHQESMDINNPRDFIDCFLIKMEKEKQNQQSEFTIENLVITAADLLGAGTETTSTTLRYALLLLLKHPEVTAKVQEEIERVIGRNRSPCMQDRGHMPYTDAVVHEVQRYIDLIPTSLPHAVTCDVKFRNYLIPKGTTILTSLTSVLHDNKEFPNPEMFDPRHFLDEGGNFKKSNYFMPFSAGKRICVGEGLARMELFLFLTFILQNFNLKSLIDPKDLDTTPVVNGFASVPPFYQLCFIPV

One assay has as its target Cytochrome P450 2C9 (Homo sapiens) (UniProt P11712). Put plainly: qHTS Assay for Inhibitors and Substrates of Cytochrome P450 2C9 (AID 883). Also: nearly all actives have a fitted effect of over 60% in size. Also: potency is read from the fitted curve at half-maximal effect. To be noted: recombinant CYP2C9, luciferin-H luminescence, 60 min; series mostly up to 25.6 µM. In outline:
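Human CYP2C9 (10nM) with Luciferin-H at 100uM (its KM) in 25mM KPO4; compound preincubated 10 min at 37C, then NADPH regeneration for 60 min at 37C. Luciferin read by luminescence after detection reagent; normalized to 57uM sulphaphenazole as full inhibition.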
`FC(F)(F)c1ccccc1-c1ccc2ncnc(NC3CCNCC3)c2c1`: the activity change, negative = inhibition is 12.9% [at 2.29 µM] (inactive).

On to `Cc1cc2ccc(=O)oc2cc1OC[C@@H](O)C(C)(C)O`, for which the Potency result was “inactive”.

For the compound `CC/C=C\C[C@H]1C(=O)CC[C@@H]1CC(=O)O`, the Potency entry was “inactive”.

Turning to `COc1cccc(-c2nc(NCCc3c[nH]c4ccc(OC)cc34)c3ccccc3n2)c1`, the Potency is 794 nM (active).

Turning to `C[C@@H](Cc1cccc(C(F)(F)F)c1)NCCOC(=O)c1ccccc1`, the Potency result is “inactive”.

As for `C=Cc1c(C)c2cc3nc(cc4[nH]c(cc5nc(cc1[nH]2)C(C)=C5CCC(=O)O)c(CCC(=O)OC)c4C)[C@@]1(C)C3=CC=C(C(=O)OC)[C@H]1C(=O)OC` (tested in a mixture with another compound), the Potency is 1260 nM (active).

On to `Nc1ncnc2c1ncn2[C@@H]1O[C@H](COP(=O)(O)O)[C@@H](O)[C@@H]1O`, for which the Potency entry is “inactive”.

As to `NCCC(=O)N[C@@H](Cc1cnc[nH]1)C(=O)O`, the Potency result was “inactive”.

For the compound `C/C(=C\CNc1ncnc2nc[nH]c12)CO`, the Potency result was “inactive”.

On to `O=c1cc(-c2cccc(O)c2)oc2cc(O)ccc12`, for which the Potency is 25100 nM (active).

Regarding `CN1[C@H](CC(=O)c2ccccc2)CCC[C@H]1C[C@@H](O)c1ccccc1`, the Potency result is “inactive”.

In the case of `CC=C(/C(=C/C)c1ccc(O)cc1)c1ccc(O)cc1`, the Potency was 794 nM (active).

A further assay deals with Cytochrome P450 3A4 (Homo sapiens) (UniProt P08684). Put plainly: qHTS Assay for Inhibitors and Substrates of Cytochrome P450 3A4 (AID 884). Also: nearly all actives have a fitted effect of over 50% in size. Also: potency is read from the fitted curve at half-maximal effect. To be noted: recombinant CYP3A4, Luciferin-PPXE luminescence; series mostly up to 57.1 µM. The method, boiled down:
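Luminescent readout of luciferin produced by CYP3A4 (20 nM) dealkylation of Luciferin-PPXE, 25 uM (its KM). NADPH-driven reaction ran 60 min at RT after 10 min compound preincubation; data scaled to 57 uM ketoconazole as 100% inhibition.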
On to `Cc1cc2ccc(=O)oc2cc1OC[C@@H](O)C(C)(C)O`, for which the Potency result is “inactive”.

For the compound `CC/C=C\C[C@H]1C(=O)CC[C@@H]1CC(=O)O`, the Potency entry was “inactive”.

Consider `Nc1ncnc2c1ncn2[C@@H]1O[C@H](COP(=O)(O)O)[C@@H](O)[C@@H]1O`, for which the Potency entry was “inactive”.

In the case of `CC1=C(CCC(=O)O)c2cc3nc(cc4[nH]c(cc5[nH]c(cc1n2)c(C)c5C(C)O)c(C)c4C(C)O)C(C)=C3CCC(=O)O` (centres undefined), the Potency entry is “inactive”.

Turning to `NCCC(=O)N[C@@H](Cc1cnc[nH]1)C(=O)O`, the Potency entry was “inactive”.

With `C/C(=C\CNc1ncnc2nc[nH]c12)CO`, the Potency result is “inactive”.

On to `COc1cc2ccc(=O)oc2c(O)c1O`, for which the Potency entry was “inactive”.

As for `O=c1cc(-c2cccc(O)c2)oc2cc(O)ccc12`, the Potency was 12600 nM (active).

As to `CN1[C@H](CC(=O)c2ccccc2)CCC[C@H]1C[C@@H](O)c1ccccc1`, the Potency result was “inactive”.

Regarding `CC1(C)S[C@@H]2[C@H](NC(=O)[C@@H](N)c3ccccc3)C(=O)N2[C@H]1C(=O)O[C@H]1OC(=O)c2ccccc21`, the Potency was 1580 nM (active).

The next assay shares this target. Put plainly: qHTS Assay for Activators of Cytochrome P450 3A4 (AID 885). Also: nearly all actives have a fitted effect of over 65% in size. To be noted: recombinant CYP3A4, Luciferin-PPXE luminescence, 60 min; series mostly up to 57.1 µM. In outline:
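Using 20nM recombinant human CYP3A4 in potassium phosphate (200mM), substrate Luciferin-PPXE at 25uM, luminescent luciferin detection followed a 60-min RT NADPH reaction; data scaled to 57 uM ketoconazole.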
Regarding `COc1cc(N[C@@H](C)CCCN)c2ncccc2c1`, the Potency result was “inactive”.

Consider `COc1cccc(-c2nc(NCCc3c[nH]c4ccc(OC)cc34)c3ccccc3n2)c1`, for which the Potency result is “inactive”.

Consider `C=Cc1c(C)c2cc3nc(cc4[nH]c(cc5nc(cc1[nH]2)C(C)=C5CCC(=O)O)c(CCC(=O)OC)c4C)[C@@]1(C)C3=CC=C(C(=O)OC)[C@H]1C(=O)OC` (tested in a mixture with another compound), for which the Potency entry is “inactive”.

Consider `COc1ccc2c(c1)N(C[C@@H](C)CN(C)C)c1ccccc1S2`, for which the Potency result was “inactive”.

As to `CCN(CC)CCOC(=O)[C@@H](c1ccccc1)C1CCCCC1`, the Potency result is “inactive”.

`O=c1cc(-c2cccc(O)c2)oc2cc(O)ccc12`: the Potency result was “inactive”.

For `CC[C@H](C(=O)[C@H](C)[C@H](O)[C@H](C)CCc1ccc(C)c(O)c1C(=O)O)[C@H]1O[C@](CC)([C@@H]2CC[C@@](O)(CC)[C@H](C)O2)C[C@H]1C`, the Potency result is “inactive”.

On to `CC=C(/C(=C/C)c1ccc(O)cc1)c1ccc(O)cc1`, for which the Potency result is “inactive”.

With `CC1(C)S[C@@H]2[C@H](NC(=O)[C@@H](N)c3ccccc3)C(=O)N2[C@H]1C(=O)O[C@H]1OC(=O)c2ccccc21`, the Potency entry is “inactive”.

The target of another assay is Cytochrome P450 2C19 (Homo sapiens) (UniProt P33261). The experiment in a line: qHTS Assay for Inhibitors and Substrates of Cytochrome P450 2C19 (AID 899). Also: nearly all actives have a fitted effect of over 60% in size. Also: potency is read from the fitted curve at half-maximal effect. To be noted: recombinant CYP2C19, luciferin-H EGE luminescence; series mostly up to 57.1 µM. In outline:
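5 nM human CYP2C19 with 10uM Luciferin-H EGE (at KM) in 50mM KPO4, compound preincubated 10 min at 37C, then NADPH regeneration for 60 min at 37C. Luciferin read by luminescence after detection reagent; normalized to 57uM ketoconazole as full inhibition.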
For `FC(F)(F)c1ccccc1-c1ccc2ncnc(NC3CCNCC3)c2c1`, the Potency was 3980 nM (active).

With `Cc1cc2ccc(=O)oc2cc1OC[C@@H](O)C(C)(C)O`, the Potency result was “inactive”.

Regarding `CC/C=C\C[C@H]1C(=O)CC[C@@H]1CC(=O)O`, the Potency entry was “inactive”.

For `COc1cccc(-c2nc(NCCc3c[nH]c4ccc(OC)cc34)c3ccccc3n2)c1`, the Potency was 1580 nM (active).

For the compound `Nc1ncnc2c1ncn2[C@@H]1O[C@H](COP(=O)(O)O)[C@@H](O)[C@@H]1O`, the Potency entry is “inactive”.

As for `NCCC(=O)N[C@@H](Cc1cnc[nH]1)C(=O)O`, the Potency entry is “inactive”.

As to `C/C(=C\CNc1ncnc2nc[nH]c12)CO`, the Potency result was “inactive”.

Take `O=c1cc(-c2cccc(O)c2)oc2cc(O)ccc12`: the Potency entry is “inactive”.

Regarding `CN1[C@H](CC(=O)c2ccccc2)CCC[C@H]1C[C@@H](O)c1ccccc1`, the Potency result was “inactive”.

`CC=C(/C(=C/C)c1ccc(O)cc1)c1ccc(O)cc1`: the Potency is 3160 nM (active).

Tested on in a further assay: not listed separately
The experiment in a line: Confirmation and Secondary Assay for Modulators of Hemoglobin Beta Chain Splicing at IVS2 654 locus (AID 910).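 Also: HeLa cells stably carrying EGFP split by mutant beta-globin IVS2-654 intron.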 As to conditions: HeLa EGFP-654 splicing reporter, GFP fluorescence, 48 h; series mostly up to 46.1 µM. The method, boiled down: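 HeLa cells stably expressing EGFP interrupted by β-globin IVS2-654 intron, seeded overnight in Opti-MEM/2% FCS, then treated 2 days at 37 °C. Restored splicing read as total peak GFP intensity per well by laser scanning cytometry (488 nm excitation, 500–520 nm emission); 500 nM antisense PNA as control.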
On to `FC(F)(F)c1ccccc1-c1ccc2ncnc(NC3CCNCC3)c2c1`, for which the Potency result was “inactive”.

In the case of `COc1cccc(-c2nc(NCCc3c[nH]c4ccc(OC)cc34)c3ccccc3n2)c1`, the Potency entry is “inactive”.

`CC1=C(CCC(=O)O)c2cc3nc(cc4[nH]c(cc5[nH]c(cc1n2)c(C)c5C(C)O)c(C)c4C(C)O)C(C)=C3CCC(=O)O` (centres undefined): the Potency entry was “inactive”.

Take `COc1cc2ccc(=O)oc2c(O)c1O`: the Potency entry is “inactive”.

Tested on in another assay: not listed separately
Put plainly: Confirmation and Secondary Assay for Modulators of Hemoglobin Beta Chain Splicing at IVS2 705 locus (AID 930).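 Also: HeLa cells stably expressing the EGFP-705 splicing reporter; GFP fluorescence per well restored by corrected splicing of the IVS2-705 intron in EGFP.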 To be noted: HeLa EGFP-705 splicing reporter, GFP fluorescence, 48 h; series mostly up to 46.1 µM. The method, boiled down:
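Stable HeLa line with EGFP disrupted by mutant beta-globin intron 2 (705). Overnight attachment, then 2 days of compound at 37C, 5% CO2. Signal: peak GFP intensity summed over objects 5-250 µm.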
With `FC(F)(F)c1ccccc1-c1ccc2ncnc(NC3CCNCC3)c2c1`, the Potency result was “inactive”.

With `COc1cccc(-c2nc(NCCc3c[nH]c4ccc(OC)cc34)c3ccccc3n2)c1`, the Potency entry is “inactive”.

Consider `CC1=C(CCC(=O)O)c2cc3nc(cc4[nH]c(cc5[nH]c(cc1n2)c(C)c5C(C)O)c(C)c4C(C)O)C(C)=C3CCC(=O)O` (centres undefined), for which the Potency result was “inactive”.

For the compound `COc1cc2ccc(=O)oc2c(O)c1O`, the Potency result was “inactive”.
